For seven compounds, Potency and outcome results are on record in PubChem BioAssay (Tox21).

“And” between values parts separate entries of the source, which are not always exact repeats. Identical values can stand only once. Inconclusive results are not listed. Some compounds were tested as several samples or in several runs, with calls that do not always agree. The source made the active and inactive calls. Unless noted, the call rests on the fitted dose curve; in most records, active means well fitted curve in the direction sought with a large enough effect in the repeat runs; inconclusive means weak or mixed curves; inactive means no such curve, though single readings can be large; an effect the other way counts as inactive or inconclusive.

The nature of assay [1]: qHTS assay to identify small molecule agonists of the progesterone receptor (PR) signaling pathway - cell viability counter screen (AID 1346799; calls by dose curve; further: nearly all actives have a fitted effect of over 45% in size; further: potency means the concentration at half of the fitted maximal effect). In short, it runs like this:
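Multiplexed viability read: CellTiter-Glo luminescence, 30 min RT, following LiveBLAzer FRET measurement on PR-UAS-bla HEK293T cells exposed to compounds 16 hr.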
For orientation: In qHTS, concentration-response curves come from the screen itself.

A short description of assay [2]: qHTS assay to identify small molecule antagonists of the TGF-beta/Smad signaling pathway - cell viability counter screen (AID 1346824). Further: nearly all actives have a fitted effect of over 50% in size. In short, it runs like this:
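SBE-bla HEK 293T cells, incubated overnight, then compound plus 0.25 ng/mL TGF-beta1 (stock added) for 5 hr at 37 C. Viability was read in the same wells by CellTiter-Glo luminescence after 30 min at room temperature.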

Assay [3] is described as follows: qHTS assay to identify small molecule agonists of the TGF-beta/Smad signaling pathway - cell viability counter screen (AID 1346829). Further: top concentration of the series differs between compounds; nearly all actives have a fitted effect of over 45% in size. The method in brief: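 After overnight seating at 37 C and 5% CO2, reporter cells got compounds for 5 hr and FRET substrate for 2 hr; cell viability then came from CellTiter-Glo luminescence.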
Assay [4] is described as follows: qHTS assay to identify small molecule agonists of the TGF-beta/Smad signaling pathway (AID 1346859; active means well fitted activation curve with a large enough effect in the signal ratio in the repeat runs, not every such curve was filed as active; the % refers to the signal ratio; further: series mostly up to about 77 µM). In short, it runs like this:
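Screening used HEK 293T SBE-bla cells at 4,000/well. Test agents: 5 hr, 37 C. Detection: FRET substrate, 2 hr RT, then excitation 405 nm with emissions at 460 and 530 nm.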

Assay [5] concerns the target Thyrotropin-releasing hormone receptor (Homo sapiens) (UniProt P34981). The assay can be described thus: qHTS assay to identify small molecule antagonists of the thyrotropin-releasing hormone receptor (TRHR) signaling pathway (AID 1346877; active means well fitted inhibition curve with a large enough effect in the repeat runs, not every such curve was filed as active; further: potency means the concentration at half of the fitted maximal effect). The method in brief: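 Kinetic fluorescence (3 min, 1 s resolution) following stimulation with TRH at 1 nM final; HEK293 cells bearing human TRHR; 5 min compound preincubation at RT; concentration-response over 15 points, triplicates.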

Assay [6] shares this target. The assay can be described thus: qHTS assay to identify small molecule agonists of the thyrotropin-releasing hormone receptor (TRHR) signaling pathway (AID 1346891; calls by dose curve; further: series mostly up to about 58 µM). In short, it runs like this:
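Readout was intracellular calcium fluorescence in TRHR-Hek293 cells. Cells were incubated 18 h, dye-loaded 2 h at 37 °C, and treated with compound in agonist mode.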

Assay [7] is described as follows: Human pregnane X receptor (PXR) small molecule agonists, qHTS cell viability counter screen (AID 1346977). Further: nearly all actives have a fitted effect of over 50% in size. Further: potency means the concentration at half of the fitted maximal effect. In short, it runs like this: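 In each well, the PXR reporter HepG2 line was checked for viability: CellTiter-Fluor reagent added 23hr post-dosing, fluorescence read after 1hr incubation at 37C.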
Assay [8] can be described thus: Caspase-3/7 induction in HepG2 cells by small molecules, qHTS assay (AID 1346978). Further: nearly all actives have a fitted effect of over 15% in size. Further: potency means the concentration at half of the fitted maximal effect. The method in brief: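 Wild-type HepG2 cells, 2,000/well, settled 5 hr at 37 C and 5% CO2, then compound-treated for 17 hr; caspase-3/7 activity read by luminescent Caspase-Glo 3/7 after 30 min at room temperature.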
Assay [9] in a line: Caspase-3/7 induction in CHO-K1 cells by small molecules, qHTS assay (AID 1346980). Further: nearly all actives have a fitted effect of over 15% in size. The method in brief: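 Wild-type CHO-K1 cells exposed to compounds for 17hr at 37 C, 5% CO2. Caspase-3/7 activity then measured by Caspase-Glo 3/7 luminescence after 30min at room temperature.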
A short description of assay [10]: Caspase-3/7 induction in HepG2 cells by small molecules, qHTS cell viability counter screen (AID 1346981). Further: nearly all actives have a fitted effect of over 30% in size. Further: potency means the concentration at half of the fitted maximal effect. In short, it runs like this:
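In this quantitative HTS counter screen, compounds delivered in DMSO were left on unmodified HepG2 cells for 16 hr at 37 C. Viability was then determined fluorometrically with CellTiter-Fluor, in parallel with caspase-3/7 induction in the same wells.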

The target of assay [11] is Cytochrome P450 2D6 (Homo sapiens) (UniProt P10635). The experiment in a line: Cytochrome P450 Family 2 Subfamily D Member 6 (CYP2D6) small molecule antagonists: luciferase reporter qHTS assay (AID 1671196). Further: nearly all actives have a fitted effect of over 50% in size. Further: potency means the concentration at half of the fitted maximal effect. In short, it runs like this:
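Test chemicals meet CYP2D6 plus proluciferin substrate (10 min, RT); NADPH regenerating solution then drives turnover for 1 h. Detection reagent halts the reaction; luminescence measured after 20 min.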
In general terms: Reporter assays use an easily measured gene product as a stand-in for the process of interest.

Assay [12] addresses Cytochrome P450 2C19 (Homo sapiens) (UniProt P33261). The experiment in a line: Cytochrome P450 Family 2 Subfamily C Member 19 (CYP2C19) small molecule antagonists: luciferase reporter qHTS assay (AID 1671197). Further: nearly all actives have a fitted effect of over 65% in size. Further: potency means the concentration at half of the fitted maximal effect. In short, it runs like this:
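Inhibition of CYP2C19 was scored from loss of luminescence in a P450-Glo proluciferin substrate assay, NADPH-started and run 1 h at 37C, with ketoconazole as positive control.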

In assay [13] the target is Cytochrome P450 1A2 (Homo sapiens) (UniProt P05177). The assay can be described thus: Cytochrome P450 Family 1 Subfamily A Member 2 (CYP1A2) small molecule antagonists: luciferase reporter qHTS assay (AID 1671199). Further: nearly all actives have a fitted effect of over 50% in size. Further: potency means the concentration at half of the fitted maximal effect. In short, it runs like this: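 Steps: enzyme-substrate mix dispensed; test compounds and furafylline control pinned in; 10 min room temperature; NADPH regeneration solution added, 1 h; reaction stopped with luciferin detection reagent; luminescence read after 20 min.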
Sequence of Cytochrome P450 1A2 (Homo sapiens) (P05177 whole entry, looked up): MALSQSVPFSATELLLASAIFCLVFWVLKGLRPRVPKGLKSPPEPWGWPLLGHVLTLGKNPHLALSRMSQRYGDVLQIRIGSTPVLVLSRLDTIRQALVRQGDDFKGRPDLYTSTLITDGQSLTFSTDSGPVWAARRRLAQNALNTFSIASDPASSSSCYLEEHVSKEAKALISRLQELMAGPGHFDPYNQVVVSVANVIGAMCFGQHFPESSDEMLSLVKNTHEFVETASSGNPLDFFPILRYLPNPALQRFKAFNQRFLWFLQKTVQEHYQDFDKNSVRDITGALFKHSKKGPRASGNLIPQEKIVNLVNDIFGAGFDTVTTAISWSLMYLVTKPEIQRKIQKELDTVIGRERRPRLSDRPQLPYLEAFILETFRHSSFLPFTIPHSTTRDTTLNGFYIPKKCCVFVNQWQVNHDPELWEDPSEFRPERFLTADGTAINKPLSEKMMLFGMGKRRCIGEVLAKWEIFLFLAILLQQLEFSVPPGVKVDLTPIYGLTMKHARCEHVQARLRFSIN

The target in assay [14] is Voltage-gated inwardly rectifying potassium channel KCNH2 (Homo sapiens) (UniProt Q12809). The assay can be described thus: Human Ether-a-go-go-Related Gene (hERG) channel small molecule antagonists: fluorescence cell-based qHTS assay (AID 1671200). The method in brief:
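In this thallium-flux screen, overnight-cultured U2OS cells bearing the channel are dye-loaded in darkness for an hour, rested 10 min at room temperature, and then monitored kinetically at 480/540 nm for two minutes post-stimulus.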
On the technique in general: Block of hERG is tested as a sign of cardiac risk.

The nature of assay [15]: Caspase-3/7 induction in CHO-K1 cells by small molecules, qHTS cell viability counter screen (AID 1346979). Further: nearly all actives have a fitted effect of over 35% in size. Further: potency means the concentration at half of the fitted maximal effect. The method in brief: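 Following a 5hr settling period, CHO-K1 cells at 1,500 per well received DMSO-dissolved compounds. Cell viability was quantified 16hr later by CellTiter-Fluor fluorescence, measured after 1hr with reagent at 37C.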
Assay [16] addresses Nuclear receptor subfamily 1 group I member 2 (Homo sapiens) (UniProt O75469). The assay can be described thus: Human pregnane X receptor (PXR) small molecule agonists, qHTS assay (AID 1346982). Further: nearly all actives have a fitted effect of over 35% in size. Further: potency means the concentration at half of the fitted maximal effect. The method in brief:
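Reporter HepG2 cells expressing PXR-Luc are cultured in charcoal-stripped FBS (5%), treated with compounds for 24 hr at 37 C, and assayed by ONE-Glo luminescence after 30 min at room temperature.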

The target in assay [17] is Cytochrome P450 2C9 (Homo sapiens) (UniProt P11712). The assay can be described thus: Cytochrome P450 Family 2 Subfamily C Member 9 (CYP2C9) small molecule antagonists: luciferase reporter qHTS assay (AID 1671198). Further: nearly all actives have a fitted effect of over 50% in size. Further: potency means the concentration at half of the fitted maximal effect. In short, it runs like this: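 P450-Glo proluciferin substrate with CYP2C9 enzyme; 10 min RT preincubation, then NADPH regeneration 1 h at 37C; luciferin detection reagent 20 min RT, luminescence in relative luminescence units.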
Sequence of Cytochrome P450 2C9 (Homo sapiens) (P11712 whole entry, looked up): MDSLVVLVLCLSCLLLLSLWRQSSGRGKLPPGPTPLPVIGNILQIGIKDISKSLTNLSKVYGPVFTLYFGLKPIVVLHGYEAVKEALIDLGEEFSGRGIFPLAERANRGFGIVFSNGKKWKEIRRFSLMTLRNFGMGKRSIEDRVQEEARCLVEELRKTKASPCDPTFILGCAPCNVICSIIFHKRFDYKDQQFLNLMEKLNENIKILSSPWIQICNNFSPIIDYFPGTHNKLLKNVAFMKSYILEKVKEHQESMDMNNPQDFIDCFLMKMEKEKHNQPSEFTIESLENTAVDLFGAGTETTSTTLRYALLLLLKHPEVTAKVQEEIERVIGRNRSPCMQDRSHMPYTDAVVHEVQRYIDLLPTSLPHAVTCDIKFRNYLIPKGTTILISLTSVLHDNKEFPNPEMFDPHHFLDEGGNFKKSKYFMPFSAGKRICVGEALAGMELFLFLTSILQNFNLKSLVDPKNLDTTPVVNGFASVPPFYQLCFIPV

The target in assay [18] is Nuclear receptor subfamily 1 group I member 2 (Rattus norvegicus) (UniProt Q9R1A7). The experiment in a line: Rat pregnane X receptor (rPXR) activation by small molecules, qHTS assay (AID 1346983). Further: potency means the concentration at half of the fitted maximal effect; nearly all actives have a fitted effect of over 20% in size. The conditions noted are these: rPXR luciferase reporter cells, One-Glo luminescence, 24 h; max activation: stronger effect = higher value. In short, it runs like this:
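Cell-based rPXR activation assay: rPXR cells, 2,000 per well, rested 5hr at 37 C, then exposed to compounds in DMSO for 24 hr at 37 C. Luciferase activity read by One-Glo luminescence after 30 min at room temperature.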

Assay [19] has as its target Cytochrome P450 3A4 (Homo sapiens) (UniProt P08684). The assay can be described thus: Cytochrome P450 Family 3 Subfamily A Member 4 (CYP3A4) small molecule antagonists: luciferase reporter qHTS assay (AID 1671201). The method in brief: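 CYP3A4 activity was followed with a P450-Glo proluciferin substrate. Test compounds in DMSO were preincubated 10 min; NADPH regeneration then ran 1 h, and light output was read 20 min after detection reagent.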

Sequence of Cytochrome P450 2D6 (Homo sapiens) (P10635 whole entry, looked up): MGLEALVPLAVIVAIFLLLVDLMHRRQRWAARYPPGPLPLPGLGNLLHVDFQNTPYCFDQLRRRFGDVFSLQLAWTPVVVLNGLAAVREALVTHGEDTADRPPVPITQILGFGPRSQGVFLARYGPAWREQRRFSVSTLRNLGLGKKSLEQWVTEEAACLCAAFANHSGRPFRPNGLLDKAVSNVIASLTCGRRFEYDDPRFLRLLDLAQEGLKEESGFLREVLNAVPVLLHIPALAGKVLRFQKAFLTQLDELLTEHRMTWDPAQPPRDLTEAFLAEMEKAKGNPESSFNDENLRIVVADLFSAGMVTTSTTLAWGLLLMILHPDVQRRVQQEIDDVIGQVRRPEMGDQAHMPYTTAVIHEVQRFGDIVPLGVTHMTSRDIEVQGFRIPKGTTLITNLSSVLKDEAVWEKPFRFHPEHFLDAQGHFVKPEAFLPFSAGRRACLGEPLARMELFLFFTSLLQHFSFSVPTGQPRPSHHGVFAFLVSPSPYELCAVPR
Sequence of Thyrotropin-releasing hormone receptor (Homo sapiens) (P34981 whole entry, looked up): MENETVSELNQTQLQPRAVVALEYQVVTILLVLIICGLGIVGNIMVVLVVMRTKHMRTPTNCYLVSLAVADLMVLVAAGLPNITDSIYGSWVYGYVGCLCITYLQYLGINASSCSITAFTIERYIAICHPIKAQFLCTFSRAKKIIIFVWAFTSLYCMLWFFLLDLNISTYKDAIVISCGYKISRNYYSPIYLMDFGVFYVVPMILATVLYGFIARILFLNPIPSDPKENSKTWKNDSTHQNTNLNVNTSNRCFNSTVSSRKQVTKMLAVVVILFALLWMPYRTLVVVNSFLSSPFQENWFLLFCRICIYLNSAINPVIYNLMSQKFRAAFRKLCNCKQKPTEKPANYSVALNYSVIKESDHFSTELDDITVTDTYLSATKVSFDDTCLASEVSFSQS
Sequence of Nuclear receptor subfamily 1 group I member 2 (Homo sapiens) (O75469 whole entry, looked up): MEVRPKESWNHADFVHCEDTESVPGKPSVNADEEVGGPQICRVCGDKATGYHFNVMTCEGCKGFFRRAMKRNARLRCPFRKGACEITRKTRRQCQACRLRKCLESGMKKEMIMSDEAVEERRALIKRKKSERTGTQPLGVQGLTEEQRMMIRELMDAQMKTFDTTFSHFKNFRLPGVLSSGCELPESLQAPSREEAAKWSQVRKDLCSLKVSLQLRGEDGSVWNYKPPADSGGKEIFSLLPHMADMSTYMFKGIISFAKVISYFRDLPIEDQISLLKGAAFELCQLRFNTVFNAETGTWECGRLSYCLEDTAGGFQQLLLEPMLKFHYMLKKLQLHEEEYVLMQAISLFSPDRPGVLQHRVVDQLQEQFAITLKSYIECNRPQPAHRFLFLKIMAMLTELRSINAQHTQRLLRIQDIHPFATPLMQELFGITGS
Sequence of Cytochrome P450 2C19 (Homo sapiens) (P33261 whole entry, looked up): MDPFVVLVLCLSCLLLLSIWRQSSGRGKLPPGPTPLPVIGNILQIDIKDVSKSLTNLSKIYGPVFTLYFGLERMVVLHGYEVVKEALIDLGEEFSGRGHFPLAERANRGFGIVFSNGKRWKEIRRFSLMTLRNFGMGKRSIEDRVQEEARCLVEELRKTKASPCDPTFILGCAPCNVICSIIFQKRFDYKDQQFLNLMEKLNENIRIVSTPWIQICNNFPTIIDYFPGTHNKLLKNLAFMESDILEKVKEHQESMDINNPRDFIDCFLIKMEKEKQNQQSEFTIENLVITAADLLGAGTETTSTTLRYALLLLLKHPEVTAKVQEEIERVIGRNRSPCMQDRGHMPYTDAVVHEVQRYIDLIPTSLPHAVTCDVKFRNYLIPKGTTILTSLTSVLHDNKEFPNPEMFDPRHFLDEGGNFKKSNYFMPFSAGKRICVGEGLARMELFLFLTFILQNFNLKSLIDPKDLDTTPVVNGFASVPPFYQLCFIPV
Sequence of Voltage-gated inwardly rectifying potassium channel KCNH2 (Homo sapiens) (Q12809 whole entry, looked up): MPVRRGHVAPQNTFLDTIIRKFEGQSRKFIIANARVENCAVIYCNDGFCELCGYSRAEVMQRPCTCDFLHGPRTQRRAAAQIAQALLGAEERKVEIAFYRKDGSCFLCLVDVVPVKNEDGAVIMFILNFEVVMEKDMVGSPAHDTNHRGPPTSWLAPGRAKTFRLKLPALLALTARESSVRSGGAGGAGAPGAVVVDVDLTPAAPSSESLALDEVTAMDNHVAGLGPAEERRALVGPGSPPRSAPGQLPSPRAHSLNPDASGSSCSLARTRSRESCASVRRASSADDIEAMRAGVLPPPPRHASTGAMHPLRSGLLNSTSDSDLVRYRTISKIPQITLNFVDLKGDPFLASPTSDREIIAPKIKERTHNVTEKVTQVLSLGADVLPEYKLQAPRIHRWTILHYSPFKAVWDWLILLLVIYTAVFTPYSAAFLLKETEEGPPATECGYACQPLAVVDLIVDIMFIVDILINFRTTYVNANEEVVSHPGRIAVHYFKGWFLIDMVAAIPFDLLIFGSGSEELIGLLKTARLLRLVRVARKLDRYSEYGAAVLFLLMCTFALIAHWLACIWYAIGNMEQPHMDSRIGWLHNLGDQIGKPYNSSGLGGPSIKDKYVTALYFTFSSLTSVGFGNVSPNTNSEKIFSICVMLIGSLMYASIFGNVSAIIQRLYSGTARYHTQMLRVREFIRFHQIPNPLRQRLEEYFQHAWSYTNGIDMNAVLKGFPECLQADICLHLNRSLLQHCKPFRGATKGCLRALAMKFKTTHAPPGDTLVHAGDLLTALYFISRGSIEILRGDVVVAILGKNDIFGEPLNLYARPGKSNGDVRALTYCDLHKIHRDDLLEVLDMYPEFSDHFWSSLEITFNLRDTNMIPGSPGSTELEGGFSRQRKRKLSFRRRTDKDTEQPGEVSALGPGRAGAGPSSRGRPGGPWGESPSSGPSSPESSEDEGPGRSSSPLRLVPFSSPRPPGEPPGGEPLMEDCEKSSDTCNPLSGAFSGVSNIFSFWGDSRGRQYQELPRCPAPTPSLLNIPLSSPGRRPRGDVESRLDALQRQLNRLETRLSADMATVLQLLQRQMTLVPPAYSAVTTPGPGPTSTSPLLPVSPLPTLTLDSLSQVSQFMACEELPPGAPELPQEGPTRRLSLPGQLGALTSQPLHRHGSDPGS
Sequence of Cytochrome P450 3A4 (Homo sapiens) (P08684 whole entry, looked up): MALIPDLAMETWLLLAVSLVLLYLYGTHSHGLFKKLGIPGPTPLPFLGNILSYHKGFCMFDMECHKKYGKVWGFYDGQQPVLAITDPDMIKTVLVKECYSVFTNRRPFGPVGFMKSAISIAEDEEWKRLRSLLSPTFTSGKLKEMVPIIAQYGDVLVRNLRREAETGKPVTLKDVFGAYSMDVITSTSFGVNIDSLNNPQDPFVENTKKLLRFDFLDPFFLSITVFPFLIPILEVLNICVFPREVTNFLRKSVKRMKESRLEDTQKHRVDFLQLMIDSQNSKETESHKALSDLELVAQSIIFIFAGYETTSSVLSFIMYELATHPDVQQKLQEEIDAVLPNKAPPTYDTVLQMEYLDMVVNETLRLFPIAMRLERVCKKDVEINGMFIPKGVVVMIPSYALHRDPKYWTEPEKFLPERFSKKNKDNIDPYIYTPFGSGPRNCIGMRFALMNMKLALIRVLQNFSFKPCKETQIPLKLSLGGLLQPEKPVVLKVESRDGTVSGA
Sequence of Nuclear receptor subfamily 1 group I member 2 (Rattus norvegicus) (Q9R1A7 whole entry, looked up): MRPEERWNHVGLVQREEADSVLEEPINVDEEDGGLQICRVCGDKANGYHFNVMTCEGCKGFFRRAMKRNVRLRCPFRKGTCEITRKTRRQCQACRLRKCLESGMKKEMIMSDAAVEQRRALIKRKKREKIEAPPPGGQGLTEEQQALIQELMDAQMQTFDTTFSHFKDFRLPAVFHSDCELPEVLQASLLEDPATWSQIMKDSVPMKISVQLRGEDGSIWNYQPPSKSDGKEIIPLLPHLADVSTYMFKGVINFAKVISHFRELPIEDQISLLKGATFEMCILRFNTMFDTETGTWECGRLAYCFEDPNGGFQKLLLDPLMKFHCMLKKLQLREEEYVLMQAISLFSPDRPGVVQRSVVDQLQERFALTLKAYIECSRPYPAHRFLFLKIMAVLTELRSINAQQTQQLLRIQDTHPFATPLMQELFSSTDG

Consider `CCCSc1ccc2nc(NC(=O)OC)[nH]c2c1`, for which the Potency entry in [1], in assay [2], in assay [3], in [5], in assay [7] and in assay [10] was “inactive” throughout. For the same compound, the Potency result in assay [11] and in [12] was “inactive” each time. For the same compound, the result in [4], in assay [6], in assay [9] and in assay [14] was inactive. Besides, the Potency was 969 nM (active) in assay [8]; 5.64 µM (active) and 5.75 µM (active) in assay [13].

Consider `C=CCOC(=O)c1ccccc1C(=O)OCC=C`, for which the Potency entry in assay [1], in assay [2], in assay [3], in [5], in assay [7] and in assay [8] was “inactive” throughout. In addition, the Potency result in [15], in assay [10], in assay [16] and in [11] was “inactive” in each case. The call in assay [4], in assay [6], in assay [9] and in assay [14] was inactive. Besides, the Potency is 1.56 µM (active) and 1.26 µM (active) in assay [12]; 3.93 µM (active) and 5.64 µM (active) in assay [17]; 2.48 µM (active) and 3.56 µM (active) in [13].

Take `O=C(Oc1ccccc1)c1ccccc1`: the Potency result in assay [1], in assay [2], in assay [3], in assay [5], in [7] and in assay [8] was “inactive” in each case. Further, the Potency entry in assay [15], in assay [10], in assay [16], in assay [11], in [12] and in [17] was “inactive” throughout. For the same compound, the result in [4], in assay [6], in assay [9] and in assay [14] was inactive. For the same compound, the Potency in [13] was 31.7 µM (active).

Regarding `CC[C@H](C)C(=O)O[C@H]1C[C@@H](C)C=C2C=C[C@H](C)[C@H](CC[C@@H]3C[C@@H](O)CC(=O)O3)[C@H]21`, the Potency is 7.66 µM (active) in [1]; 38.5 µM (active) and inactive in assay [5]; 55.2 µM (active) and inactive in assay [8]; 69.6 µM (active) in [15]; 69.6 µM (active) and inactive in [10]; 24.7 µM (active) and inactive in [16]. Moreover, the Potency in assay [18] was 12.6 µM (active); in assay [11] it was 36.1 µM (active) and inactive. The Potency result in assay [2], in assay [3], in [7] and in [13] was “inactive” throughout. Also, the call in assay [4], in [6] and in assay [9] was inactive.

Take `Nc1cc([N+](=O)[O-])ccc1O`: the Potency entry in assay [1], in assay [2], in assay [3], in [5], in [8] and in assay [16] was “inactive” throughout. Also, the Potency entry in assay [19] is “inactive”. The compound was called inactive in assay [4], in assay [6], in assay [9] and in [14]. For the same compound, the Potency was 39.8 µM (active) and 54.2 µM (active) in assay [7]; 48.6 µM (active) and 68.2 µM (active) in assay [10]; 39.9 µM (active) and inactive in assay [12]; 31.7 µM (active) and 39.7 µM (active) in assay [17]; 39.9 µM (active) in assay [13].

As to `COc1ccc(Nc2ccccc2)c(C)c1`, the Potency result in assay [1], in [2], in assay [3], in assay [5], in assay [7] and in assay [8] was “inactive” in each case. The Potency entry in assay [10], in assay [11] and in [17] was “inactive” in each case. Also, the call in assay [4], in assay [6], in assay [9] and in assay [14] was inactive. For the same compound, the Potency result in assay [16] was “inactive and 54.5 µM (active)”; in assay [12], “inactive and 3.17 µM (active)”; in assay [13], “inactive and 11.2 µM (active)”.

As to `Nc1ccccc1[N+](=O)[O-]`, the Potency result in assay [1], in [2], in assay [3], in assay [5], in [7] and in assay [8] was “inactive” in each case. Moreover, the Potency entry in [15], in assay [10], in [16], in [11], in assay [12] and in [17] was “inactive” throughout. Besides, the call in [4], in assay [6], in assay [9] and in [14] was inactive. Moreover, the Potency in assay [13] was 35.9 µM (active).
